# PubChem BioAssay
# Active and inactive are the calls of the source.
# Key:
# [1] = small molecules captured by biotinylated probe aFSTL3 – biochemical, small-molecule microarray, fluorescence 635/667, stem cell growth factor project, primary screen (AID 1064); conditions: higher = more signal;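 also: measures binding of the biotinylated anti-FSTL3 antibody to printed compounds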
# [2] = binders from COS7 lysate, DM2A8 probe, primary screen, torsin A project, cell lysate, small-molecule microarray, fluorescence 635/667 (AID 1065); conditions: higher = more signal, COS7 lysate expressing mutant human TOR1A
# [3] = small molecules captured by biotinylated probe aFGF2 – biochemical, small-molecule microarray, fluorescence 635/667, stem cell growth factor project, primary screen (AID 1067); conditions: higher = more signal;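 also: measures binding of biotinylated aFGF2 protein to printed compounds on slides; z-score merges feature fluorescence and signal-to-noise across triplicate slides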
# [4] = small molecules captured by biotinylated probe aFGF10 – biochemical, small-molecule microarray, fluorescence 635/667, stem cell growth factor project, primary screen (AID 1071); conditions: higher = more signal;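 also: score merges 667 nm spot intensity and signal to noise from triplicate slides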
# [5] = biological target: Neurogenic locus notch homolog protein 2 (Homo sapiens) (UniProt Q04721); test: small molecules binding Notch2 protein – biochemical, small-molecule microarray, 635 nm fluorescence, stem cell growth factors, primary screen (AID 1073); conditions: higher = more signal
# Neurogenic locus notch homolog protein 2 (Homo sapiens), sequence (Q04721 whole entry, looked up, canonical isoform): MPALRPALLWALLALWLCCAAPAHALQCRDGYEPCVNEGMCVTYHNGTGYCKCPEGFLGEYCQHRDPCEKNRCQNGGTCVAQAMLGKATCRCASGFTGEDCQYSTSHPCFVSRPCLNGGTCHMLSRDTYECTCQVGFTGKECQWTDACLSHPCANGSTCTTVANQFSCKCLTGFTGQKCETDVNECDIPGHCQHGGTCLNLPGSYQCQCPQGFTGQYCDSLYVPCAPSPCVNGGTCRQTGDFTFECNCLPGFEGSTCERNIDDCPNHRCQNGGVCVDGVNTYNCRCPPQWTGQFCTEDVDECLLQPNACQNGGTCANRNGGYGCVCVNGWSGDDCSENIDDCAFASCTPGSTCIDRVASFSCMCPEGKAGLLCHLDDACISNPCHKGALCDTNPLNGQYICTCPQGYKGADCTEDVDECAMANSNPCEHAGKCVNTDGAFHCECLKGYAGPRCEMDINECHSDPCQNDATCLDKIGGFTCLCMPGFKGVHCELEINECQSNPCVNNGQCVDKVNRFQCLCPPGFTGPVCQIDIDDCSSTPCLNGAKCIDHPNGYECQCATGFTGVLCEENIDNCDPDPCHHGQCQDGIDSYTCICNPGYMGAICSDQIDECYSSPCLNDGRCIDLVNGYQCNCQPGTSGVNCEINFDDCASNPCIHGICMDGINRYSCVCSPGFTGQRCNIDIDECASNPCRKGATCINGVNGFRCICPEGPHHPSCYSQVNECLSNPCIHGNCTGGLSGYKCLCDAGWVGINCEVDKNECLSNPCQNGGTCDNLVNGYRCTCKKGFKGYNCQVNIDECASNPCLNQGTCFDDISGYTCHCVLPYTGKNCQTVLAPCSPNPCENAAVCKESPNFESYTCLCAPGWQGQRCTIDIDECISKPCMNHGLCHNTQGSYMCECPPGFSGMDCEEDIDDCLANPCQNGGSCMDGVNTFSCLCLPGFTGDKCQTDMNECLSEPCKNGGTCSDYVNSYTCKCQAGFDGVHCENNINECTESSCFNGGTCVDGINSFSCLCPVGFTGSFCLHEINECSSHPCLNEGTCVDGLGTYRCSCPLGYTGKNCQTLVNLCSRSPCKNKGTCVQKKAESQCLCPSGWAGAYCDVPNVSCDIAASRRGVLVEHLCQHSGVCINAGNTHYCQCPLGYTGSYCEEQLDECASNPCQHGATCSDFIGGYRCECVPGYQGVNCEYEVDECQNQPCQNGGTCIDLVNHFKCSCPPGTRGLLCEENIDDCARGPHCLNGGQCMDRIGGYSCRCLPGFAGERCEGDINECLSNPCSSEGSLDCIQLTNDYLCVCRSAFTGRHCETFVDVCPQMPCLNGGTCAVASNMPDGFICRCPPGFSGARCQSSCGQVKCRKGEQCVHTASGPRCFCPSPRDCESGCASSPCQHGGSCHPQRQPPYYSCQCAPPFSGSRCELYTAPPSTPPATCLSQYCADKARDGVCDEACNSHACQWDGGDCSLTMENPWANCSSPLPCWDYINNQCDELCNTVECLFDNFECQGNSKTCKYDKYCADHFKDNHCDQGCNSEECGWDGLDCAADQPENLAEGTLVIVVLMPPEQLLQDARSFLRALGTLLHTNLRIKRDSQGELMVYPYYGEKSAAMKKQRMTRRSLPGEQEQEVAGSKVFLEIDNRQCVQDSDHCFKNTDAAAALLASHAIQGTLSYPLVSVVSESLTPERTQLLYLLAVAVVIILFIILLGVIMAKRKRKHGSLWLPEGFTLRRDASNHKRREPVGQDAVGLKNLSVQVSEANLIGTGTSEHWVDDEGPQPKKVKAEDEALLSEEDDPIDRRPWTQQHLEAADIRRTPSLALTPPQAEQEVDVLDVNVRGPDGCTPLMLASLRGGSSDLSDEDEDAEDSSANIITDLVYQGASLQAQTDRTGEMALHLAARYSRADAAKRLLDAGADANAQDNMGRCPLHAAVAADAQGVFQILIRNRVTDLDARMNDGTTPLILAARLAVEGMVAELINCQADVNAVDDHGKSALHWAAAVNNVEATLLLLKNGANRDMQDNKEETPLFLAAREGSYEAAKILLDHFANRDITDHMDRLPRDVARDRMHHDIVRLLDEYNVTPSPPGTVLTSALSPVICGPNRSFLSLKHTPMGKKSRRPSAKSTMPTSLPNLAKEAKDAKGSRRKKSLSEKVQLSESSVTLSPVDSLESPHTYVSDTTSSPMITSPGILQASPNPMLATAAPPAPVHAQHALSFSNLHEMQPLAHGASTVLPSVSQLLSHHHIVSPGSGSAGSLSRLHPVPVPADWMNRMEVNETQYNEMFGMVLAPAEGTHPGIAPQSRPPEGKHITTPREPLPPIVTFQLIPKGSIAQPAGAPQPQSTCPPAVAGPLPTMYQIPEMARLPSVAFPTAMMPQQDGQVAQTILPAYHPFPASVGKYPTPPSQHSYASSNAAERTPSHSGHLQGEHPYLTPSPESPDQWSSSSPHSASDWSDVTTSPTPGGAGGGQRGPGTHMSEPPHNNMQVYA
# [6] = biological target: Pro-neuregulin-1, membrane-bound isoform (Homo sapiens) (UniProt Q02297); test: small molecules binding neuregulin-1 protein – biochemical, small-molecule microarray, fluorescence 635/667, psychiatric disease protein project, primary screen (AID 1075); conditions: NRG1 binding, 635 nm fluorescence, higher = more signal;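 also: score combines 667 nm spot fluorescence with signal to noise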
# Pro-neuregulin-1, membrane-bound isoform (Homo sapiens), sequence (Q02297 whole entry, looked up, the tested form may be a part, canonical isoform): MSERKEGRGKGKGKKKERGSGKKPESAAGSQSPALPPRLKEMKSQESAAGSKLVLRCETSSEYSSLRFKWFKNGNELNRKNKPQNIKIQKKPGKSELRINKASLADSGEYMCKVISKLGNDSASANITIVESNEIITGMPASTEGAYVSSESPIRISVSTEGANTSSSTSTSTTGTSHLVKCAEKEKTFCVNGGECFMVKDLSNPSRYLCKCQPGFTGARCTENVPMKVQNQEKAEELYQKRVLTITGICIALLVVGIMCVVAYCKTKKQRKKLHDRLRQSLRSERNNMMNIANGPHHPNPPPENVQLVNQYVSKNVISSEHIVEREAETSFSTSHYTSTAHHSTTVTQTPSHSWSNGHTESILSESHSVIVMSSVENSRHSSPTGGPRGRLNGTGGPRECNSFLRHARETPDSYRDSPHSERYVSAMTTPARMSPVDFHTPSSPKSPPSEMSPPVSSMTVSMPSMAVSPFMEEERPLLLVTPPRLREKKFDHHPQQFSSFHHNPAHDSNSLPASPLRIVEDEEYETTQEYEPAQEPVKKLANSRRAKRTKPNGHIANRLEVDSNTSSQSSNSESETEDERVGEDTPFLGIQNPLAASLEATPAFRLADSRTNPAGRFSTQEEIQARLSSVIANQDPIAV
# [7] = tested on: Neuregulin-1 EGF-like domain; test: small molecules binding NRG1 EGF domain – biochemical, small-molecule microarray, 635 nm fluorescence, primary screen (AID 1081); conditions: higher = more signal;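 also: binding of the protein to compounds printed on small-molecule microarray slides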
# [8] = FRG1 expression reporter modulators in myotubes – cell-based, C2C12 myotubes, firefly/Renilla luciferase, luminescence, FRG1 inhibition for FSHD, primary screen (AID 1084); conditions: FRG1 promoter luciferase, higher = more signal, called active from +8 up or from −8 down
# [9] = small molecules captured by biotinylated probe aFST – biochemical, small-molecule microarray, fluorescence 635/667, stem cell growth factor project, primary screen (AID 1086); conditions: higher = more signal;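 also: score merges 667 nm fluorescence with signal-to-noise of each printed compound spot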
# [10] = binders of probe aHhip on microarray, primary screen, stem cell growth factor project, biochemical, small-molecule microarray, fluorescence 635/667 (AID 1087); conditions: higher = more signal;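 also: score merges spot fluorescence at 667nm with spot signal to noise ratio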
# [11] = tested on: PRMT1 (protein arginine N-methyltransferase 1); test: small molecules binding arginine methyltransferase PRMT1 – biochemical, small-molecule microarray, 635 nm fluorescence, primary screen (AID 1088); conditions: higher = more signal;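 also: binding of Prmt1 protein to compounds spotted on small-molecule microarray slides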
# [12] = growth effects on S. cerevisiae YJM789 – YJM789 clinical isolate, OD600, 24 h, basal, primary screen (AID 1089); conditions: higher = more signal, called active from +8 up or from −8 down;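 also: growth of clinical yeast isolate S. cerevisiae YJM 789 seeded 1000 cells per well; test concentration not given here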
# [13] = S. pombe growth modifiers, basal conditions – strain 972, OD600, 24 h, no modulator, primary screen (AID 1090);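 also: basal condition with compound alone and no growth modifier present; test concentration not given here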; conditions: S. pombe 972 growth, higher = more signal, called active from +8 up or from −8 down
# [14] = budding yeast growth modifiers under rapamycin – strain BY4716, OD600, 96 h, primary screen (AID 1091); also: test concentration not given here; conditions: S. cerevisiae BY4716 + rapamycin, higher = more signal, called active from +8 up or from −8 down
# [15] = biological target: Torsin-1A-interacting protein 2 (Homo sapiens) (UniProt Q8NFQ8); test: small molecules binding lysate-expressed LULL1 – cell lysate, human LULL1 lysate, 635/667 nm fluorescence, primary screen (AID 1092); conditions: small-molecule microarray, hLULL1 lysate binding, 635 nm fluorescence; higher = more signal;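 also: probe is lysate of COS7 cells overexpressing human LULL1; score merges per-feature 667 nm fluorescence with signal-to-noise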
# Torsin-1A-interacting protein 2 (Homo sapiens), sequence (Q8NFQ8 whole entry, looked up): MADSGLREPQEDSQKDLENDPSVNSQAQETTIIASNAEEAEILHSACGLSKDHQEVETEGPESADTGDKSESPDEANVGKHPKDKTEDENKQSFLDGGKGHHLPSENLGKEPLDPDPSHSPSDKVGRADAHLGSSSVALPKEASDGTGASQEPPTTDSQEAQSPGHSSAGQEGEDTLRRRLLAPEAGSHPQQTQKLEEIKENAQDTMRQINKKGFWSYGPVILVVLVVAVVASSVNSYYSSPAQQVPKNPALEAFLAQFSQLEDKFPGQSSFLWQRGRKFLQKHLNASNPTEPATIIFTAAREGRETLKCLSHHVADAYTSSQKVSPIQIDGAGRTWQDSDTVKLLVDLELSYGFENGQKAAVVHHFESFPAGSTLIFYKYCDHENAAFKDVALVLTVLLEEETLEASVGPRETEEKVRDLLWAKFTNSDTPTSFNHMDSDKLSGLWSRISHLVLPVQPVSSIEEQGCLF
# [16] = optical density change of DRC41 E. coli – strain DRC41, OD650, 24 h, E. coli filamentation project, primary screen (AID 1093);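 also: MC1000 strain lacking acrAB efflux and sulA so SOS filamentation is blocked; test concentration not given here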; conditions: E. coli DRC41 growth, higher = more signal, called active from +8 up or from −8 down
# [17] = probe aLefty2 binding to arrayed compounds – biochemical, biotinylated probe, 635/667 nm fluorescence, primary screen (AID 1094); conditions: small-molecule microarray, higher = more signal;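 also: score merges spot fluorescence near 667 nm with spot signal-to-noise ratio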
# [18] = tested on: Noggin (protein binding on small-molecule microarray); test: small molecules binding Noggin protein – biochemical, 635/667 nm fluorescence, primary screen (AID 1095); conditions: 635 nm fluorescence, higher = more signal;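 also: score merges 667 nm feature fluorescence with signal to noise over triplicate slides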
# [19] = biological target: Neurogenic locus notch homolog protein 3 (Homo sapiens) (UniProt Q9UM47); test: small molecules binding NOTCH3 protein – biochemical, 635/667 nm fluorescence, primary screen (AID 1096); conditions: small-molecule microarray, 635 nm fluorescence, higher = more signal
# [20] = probe aEGFR binding to arrayed compounds – biochemical, biotinylated probe, 635/667 nm fluorescence, primary screen (AID 1097); conditions: small-molecule microarray, higher = more signal;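 also: probe is a biotinylated anti-EGFR antibody binding compounds printed on slides; score combines fluorescence near 667 nm and signal to noise of each spot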
Structure (SMILES),composite z-score [1],composite z-score [2],composite z-score [3],composite z-score [4],composite z-score [5],composite z-score [6],composite z-score [7],z-score [8],composite z-score [9],composite z-score [10],composite z-score [11],z-score [12],z-score [13],z-score [14],composite z-score [15],z-score [16],composite z-score [17],composite z-score [18],composite z-score [19],composite z-score [20]
CC(C)(C)OC(=O)CC[C@@]12N=C(c3ccc(OCCCO)cc3)O[C@@H]1c1ccccc1CN(Cc1ccccc1)C2=O,0.265,0.141,-0.0118,0.294,0.549,0.391,1.14,-4.73 (inactive),0.419,-0.069,1.56,1.44 (inactive),-3.05 (inactive),6.17 (inactive),2.49,1.36 (inactive),-0.0664,1.62,0.981,-0.103
COc1ccc([Si](C)(C)[C@H]2[C@H](CC(=O)N(CCO)Cc3ccccc3)O[C@@]3(C(=O)N(Cc4cccc(N5C(=O)COc6ccccc65)c4)c4ccccc43)[C@@H]2C)cc1,1.54,0.347,-0.106,0.585,0.703,1.11,1.27,-1.84 (inactive),-0.103,0.245,1.44,2.21 (inactive),0.272 (inactive),3.48 (inactive),2.13,2.09 (inactive),-0.0846,0.97,0.496,0.0927
CC1CC/C=C\[C@H]2OC34C=CCN(C(C)C)C(=O)[C@H]3N(C(CO)C(C)C)C(=O)[C@@H]4C2C(=O)O1 (stereo not given in full),1.54,-0.267,-0.0985,-0.365,-0.662,-0.593,0.475,-0.416 (inactive),-0.422,-0.0994,-0.825,0.959 (inactive),-1.84 (inactive),-0.631 (inactive),1.55,2.14 (inactive),-0.0229,-0.684,-0.274,-0.154
CCCCC(=C=CC[C@H](O)c1cccc(OCCO)c1)CCO,-0.0452,-0.0768,-0.0976,-0.662,-0.854,0.52,0.519,0.125 (inactive),-0.101,0.0623,-0.19,0.166 (inactive),-0.486 (inactive),-1.16 (inactive),1.33,1.11 (inactive),-0.12,0.0201,-0.498,-0.268
O=C1O[C@@H](c2ccccc2)[C@@H](c2ccccc2)N2[C@@H](c3ccc(OCCO)cc3)[C@]3(C(=O)Nc4ccc(C#CC5(O)CCCCCC5)cc43)[C@@H](C(=O)NC[C@H](O)c3ccccc3)[C@H]12,0.0882,1,-0.0258,1.06,1.42,1.43,1.26,-0.222 (inactive),0.934,-0.191,1.55,1.24 (inactive),1.21 (inactive),5.49 (inactive),2.3,3.13 (inactive),0.0844,0.982,1.04,-0.0332
CCCCC(=C=CC[C@@H](O)c1ccc(OCCO)cc1)C[C@@H](O)c1cc(Cl)cc(Cl)c1O,-0.12,0.0464,-0.0924,0.458,-0.0054,1.26,0.597,-2.98 (inactive),0.0049,0.0007,0.21,-2.58 (inactive),-6.3 (inactive),-1.39 (inactive),1.36,1.97 (inactive),-0.057,0.988,-0.174,0.24
COc1ccc(C#Cc2ccc3c(c2)[C@]2(C(=O)N3)[C@H](c3ccc(O)cc3)N3[C@H](c4ccccc4)[C@H](c4ccccc4)OC(=O)[C@H]3[C@@H]2C(=O)N2CCN(c3ncccn3)CC2)cc1,0.286,1.31,-0.0625,0.0869,1.19,1.64,0.892,-0.36 (inactive),0.252,0.186,1.18,0.478 (inactive),-1.84 (inactive),2.15 (inactive),2.01,1.99 (inactive),0.0708,-0.0098,0.536,-0.0854
COC(=O)C(CC#Cc1ccc2c(c1)[C@]1(C(=O)N2)[C@H](C(N)=O)[C@H]2C(=O)O[C@H](c3ccccc3)[C@H](c3ccccc3)N2[C@@H]1c1ccc(O)cc1)C(=O)OC,-0.343,-0.067,-0.245,-1.28,-0.618,0.205,0.699,-0.117 (inactive),-0.882,0.384,-0.95,0.337 (inactive),-1.04 (inactive),0.484 (inactive),0.0509,1.61 (inactive),-0.117,-1.1,-1.23,-0.442
COCCOC(=O)N1C(=O)[C@@]2(c3cc(C#CC4(O)CCCCCC4)ccc31)[C@H](c1ccccc1OCCO)N1[C@H](c3ccccc3)[C@H](c3ccccc3)OC(=O)[C@H]1[C@@H]2C(=O)Nc1nc2ccccc2s1,-0.172,1.05,0.0359,0.659,1.11,0.41,1.26,1.54 (inactive),0.325,-0.121,1.55,2.04 (inactive),-0.312 (inactive),3.94 (inactive),2.09,2.69 (inactive),0.0498,0.724,1.09,0.0403
CC(C)(C)OC(=O)CC[C@]1(C(=O)NCc2ccccc2)COC(c2ccc(OCCCO)cc2)=N1,0.508,1.3,-0.0675,0.0174,0.431,1.79,1.1,-2.97 (inactive),0.613,-0.0047,0.712,-1.08 (inactive),-0.413 (inactive),-1.64 (inactive),3.14,1.93 (inactive),0.0325,-0.148,-0.0559,-0.058
